# Bioassay records deposited in PubChem BioAssay by National Center for Advancing Translational Sciences (NCATS).
# D2 antag: HTS Assay for Allosteric Antagonists of the Human D2 Dopamine Receptor: Primary Screen for Antagonists; D(2) dopamine receptor (Homo sapiens), P14416; HEK293 TREx D2 cells, calcium flux, dopamine EC80; inhibition, % at 10 µM; actives 2% (n = 340,000); AID 485344, 2010; in the data active means inhibition above about 30%; inactive means below that, where a call was filed; further: 0% is about no effect
# Target sequence (P14416 whole entry, looked up): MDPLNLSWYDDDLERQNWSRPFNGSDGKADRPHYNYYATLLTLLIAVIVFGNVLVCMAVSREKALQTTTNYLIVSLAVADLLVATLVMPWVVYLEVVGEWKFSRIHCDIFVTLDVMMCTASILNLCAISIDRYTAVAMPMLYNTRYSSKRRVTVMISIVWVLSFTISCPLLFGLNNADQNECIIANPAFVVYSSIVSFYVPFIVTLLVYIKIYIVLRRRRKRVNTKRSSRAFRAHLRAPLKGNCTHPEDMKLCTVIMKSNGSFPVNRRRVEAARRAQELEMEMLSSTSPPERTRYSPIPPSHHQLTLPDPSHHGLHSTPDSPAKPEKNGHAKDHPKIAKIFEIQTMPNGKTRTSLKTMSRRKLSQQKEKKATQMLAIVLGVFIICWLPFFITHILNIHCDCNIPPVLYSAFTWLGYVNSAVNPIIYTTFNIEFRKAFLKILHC
#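 Read-out: kinetic calcium fluorescence (1 cycle/s) in inducible HEK293 T-REx D2 cells after an EC80 dopamine addition that followed 180 s compound preincubation. Loss of the dopamine response indicates antagonism.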
# D2 PAM-1: HTS Assay for Positive Allosteric Modulators of the Human D2 Dopamine Receptor: Primary Screen for Potentiators | D(2) dopamine receptor (Homo sapiens), P14416 | HEK293 T-REx D2, calcium flux, EC20 dopamine potentiation | potentiation, % at 10 µM | actives 0.34% (n = 340,000);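 active means potentiation over 3 SD above the plate norm, cut at about 30% in these data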; further: 0% is about no effect
#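 Tetracycline-induced Hek293 Trex D2 cells, force-coupled to calcium, loaded with no-wash calcium dye. Compound added with 180 s kinetic read for agonism, then EC20 dopamine and a further 180 s read for potentiation.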
# D2 PAM-2: Beta-Arrestin HTS for Positive Allosteric Modulators of the Human D2 Dopamine Receptor: Potentiators; actives 0.23% (n = 360,000); DiscoveRx D2 beta-arrestin cells, luminescence, 90 min; 100% = 57 uM dopamine signal; AID 624464, 2012; D(2) dopamine receptor (Homo sapiens), P14416; potentiation, % (test concentration not listed); in the data active means potentiation above about 50%
#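 PathHunter beta-arrestin assay in DiscoveRx D2 cells. Compounds were added with an EC20 of dopamine (50 nM final) for 90 min at 37 deg C. Luminescence was read 1 h after detection reagent, with 57 uM dopamine as the EC100 control.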
# D2 ag-1: Beta-Arrestin HTS for Positive Allosteric Modulators of the Human D2 Dopamine Receptor: Agonists. D(2) dopamine receptor (Homo sapiens), P14416. DiscoveRx PathHunter D2 beta-arrestin, luminescence, 90 min; 100% = 57 uM dopamine signal. activation, % (concentration not given with the values). actives 0.084% (n = 360,000); in the data active means activation above about 40%
#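 Agonist mode: compounds alone added to overnight-plated D2 PathHunter cells for 90 min at 37 C, with 57 uM final dopamine (EC100) defining full response. Beta-arrestin recruitment detected by chemiluminescent reagent, read after 1 h at ambient temperature.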
# D2 ag-2: HTS Assay for Allosteric Agonists of the Human D2 Dopamine Receptor: Primary Screen for Agonists; D(2) dopamine receptor (Homo sapiens), P14416; HEK293 T-REx D2 cells, calcium flux agonist mode; activation, % at 2 µM; actives 0.53% (n = 340,000);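 active means activation over 3 SD above normal in the single-dose calcium agonist read, cut at about 30% in these data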; further: 0% is about no effect
#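 Agonism scored from kinetic calcium signal (1 read/sec, 180 s) following compound pin transfer, after a 10 s baseline. Cells: HEK293 Trex line expressing inducible D2 receptor coupled to calcium, dye-loaded after overnight culture at 30 C.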
# Active calls of the source: *; ? = inconclusive; / = no result shown. Rows were chosen to be rich in hits. Some 2.4% of all compounds tested hit in one or more screens of this group.
SMILES,D2 antag,D2 PAM-1,D2 PAM-2,D2 ag-1,D2 ag-2
O=C1CC(N2CCN(c3ccccc3Cl)CC2)C(=O)N1c1ccccc1 (stereo not given),-8.0,3.9,-4.2,-1.8,0.2
CCCNC(=O)C1CCC(CNS(=O)(=O)c2ccc3c(c2)CC(C)N3C(C)=O)CC1 (stereo not given),40.5*,9.9,-10.1,-1.6,2.5
COc1cc(NS(C)(=O)=O)cc(OC)c1OC,30.4*,1.0,1.6,2.5,0.3
Cc1cccc(N2CC(c3nc4ccccc4n3CCC3CCCCC3)CC2=O)c1 (stereo not given),/,14.2,/,/,/
O=C1C(=O)N(C2CCN(C(=O)c3ccccc3Cl)CC2)CCN1Cc1ccc(F)cc1,/,0.7,/,/,0.1
CCN1C(=O)[C@H]2[C@@H](c3ccc(-c4ccc(C(C)=O)cc4)c(OC)c3)N[C@@](Cc3ccccc3)(C(=O)OC)[C@H]2C1=O,32.1*,7.1,-3.4,1.2,0.3
COc1cc2c(cc1OC)[C@@H]1Cc3ccc(OC)c(OC)c3CN1CC2,57.2*,-21.3,-19.1,-2.0,4.0
Cc1ccc(S(=O)(=O)c2ccc([N+](=O)[O-])cn2)cc1,4.3,8.4,23.9,-6.7,-0.1
CNC(=S)N1N=C(c2ccc(OC)cc2)CC1c1ccccc1Cl (stereo not given),33.5*,7.4,0.7,-1.8,-0.1
CN(C)S(=O)(=O)c1ccc(NC(=O)C2CC(=O)N(Cc3ccccc3)C2)cc1 (stereo not given),-10.0,31.1*,-5.7,-1.5,0.1
CCOc1ccc(CCNC(=O)c2sc3nc4n(c(=O)c3c2C)CCCC4)cc1OCC,/,-6.7,/,/,3.8
Cc1cccc(NC2=NCC(=O)N2CCc2ccccc2)c1,37.3*,2.2,-17.3,-4.9,1.6
COc1ccc(C2NC(=O)NC(C)=C2C(=O)OCc2ccccc2)cc1 (stereo not given),4.0,3.8,4.5,8.2,-2.2
CCOc1ccc(N(CC(=O)Nc2ccc3c(c2)OCO3)S(=O)(=O)c2ccccc2)cc1,/,-0.8,/,/,-4.3
COc1ccccc1CNCC(=O)Nc1cc(S(=O)(=O)N2CCCCC2)ccc1C,/,/,-8.5,?,/
O=C(NNC(=O)c1ccccc1Br)c1ccccc1Cl,1.6,1.6,-4.5,1.0,0.0
CCN1CCN(CCOCCOc2ccccc2-c2ccccc2)CC1,60.1*,-18.7,/,/,-0.9
NC(=O)C1(N2CCCCC2)CCN(c2ccc3nnc(-c4ccccc4)n3n2)CC1,-13.4,31.8*,-3.5,?,-0.3
COC(=O)c1ccccc1NC(=O)C1CCN(C(=O)N2CC(C)Oc3ccccc32)CC1 (stereo not given),/,-6.7,/,/,2.6
COc1ccccc1CNC(=O)CCNS(=O)(=O)c1ccc2c(c1)oc(=O)n2C,67.0*,-18.6,-5.8,-0.1,-2.7
Cn1c(=O)c2ncn(C)c2n(C)c1=O,/,/,-1.9,4.4,/
Cc1ccc(OCCCCN2CCC(C)CC2)c(Br)c1,107.2*,-20.6,-38.9,-7.8,-0.4
CCOc1ccc(NC(=O)c2oc3ccccc3c2NC(=O)Cc2cccs2)cc1,/,7.8,/,/,-0.2
CN1C(=O)Cc2cc(S(=O)(=O)CCC(=O)Nc3ccc(Cl)cc3)ccc21,/,1.1,/,/,0.0
CN1CCN(C2=Cc3ccccc3Sc3cc(F)c(Cl)cc32)CC1,73.5*,-25.6,-45.4,-2.5,0.6
SMILES,D2 antag,D2 PAM-1,D2 PAM-2,D2 ag-1,D2 ag-2
COc1ccc(CN2CCNC(=O)C2CC(=O)NC2CCCC2)c(OC)c1 (stereo not given),-26.9,106.8*,-5.7,-1.4,-0.3
Oc1ccc2ccccc2c1C=NC12CN3CCN(CN(C3)C1)C2,/,/,102.5*,11.5,/
Cc1nc2c3ccccc3nc(NNC(=O)CCC(=O)N3CCCC(C)C3)n2n1 (stereo not given),11.2,-0.7,-8.4,-1.2,-1.2
CCN(CC(=O)Nc1c(F)cccc1F)C(=O)c1ccc(N2CCOCC2)c([N+](=O)[O-])c1,-12.0,-4.2,-17.2,-2.5,0.3
Cc1nnsc1C(=O)N/N=C/c1ccc(OC(F)(F)F)cc1,8.2,16.2,7.9,0.0,2.3
N#C/C(=C/c1ccc(N2CCOCC2)o1)C(=O)Nc1ccccc1,9.5,7.7,-8.0,0.3,39.8*
COc1cc(C(=O)Nc2ccc3[nH]c(=O)sc3c2)cc(OC)c1OC,/,8.9,/,/,2.1
Cc1ccc(C(=O)O/N=C(\N)c2ccc(Br)cc2)cc1,33.6*,-21.8,27.7,?,0.9
CC(=O)Nc1cncc(-c2cccc(N(C)C)c2)n1,/,/,-3.4,3.3,/
O=C1CSC(c2ccccc2)N1CC12CC3CC(CC(O)(C3)C1)C2 (stereo not given),37.5*,7.1,6.6,-1.6,0.4
CN(C1CCCCC1)S(=O)(=O)c1ccc2[nH]c(=O)oc2c1,12.0,-3.2,8.0,0.8,-0.2
O=C(NCc1ccc2c(c1)OCO2)Nc1cccc2ccccc12,-9.8,-18.5,-6.7,-4.5,-0.2
CC(C)NC(=O)CN(Cc1ccc2c(c1)OCO2)C(=O)CCC(=O)Nc1ccccn1,43.2*,8.8,1.5,-1.1,0.3
CCCCN1C(=O)C2C(C(=O)Nc3cccc(OC)c3)C3C=CC2(O3)C1C(=O)NC1CCCCC1C (stereo not given),35.8*,3.0,-13.9,-0.5,0.1
CC1(C(=O)NC2CCCCC2)Cc2ccccc2C(=O)N1Cc1ccccc1Cl (stereo not given),/,5.2,/,/,2.1
CN1CCN(c2ccc(Cl)cc2NC(=O)CC2OC(=O)c3ccccc32)CC1 (stereo not given),38.5*,-13.7,-28.2,-7.2,0.7
CN1C(=O)C(N=Nc2ccccc2C(=O)O)N(C)C1=S (stereo not given),40.1*,3.4,-8.0,-3.1,8.5
Cc1ccc(C(=O)c2c(N)c(C(=O)Nc3cccc(C(F)(F)F)c3)c3ccccn23)cc1,/,8.7,/,/,-1.1
CCCN1/C(=C(\C#N)C2=NS(=O)(=O)c3ccccc32)N(C)c2ccccc21,/,/,3.3,-3.6,/
O=C(NCC1OCCc2ccccc21)c1cc(COc2ccc(F)cc2Cl)on1 (stereo not given),50.2*,-10.2,-9.3,-2.9,0.7
CC1(C)CC(=O)C(C=NCCc2ccc(S(N)(=O)=O)cc2)=C(O)C1,/,/,-4.2,-1.7,/
COc1ccc(N(Cc2cc3cc(OC)ccc3[nH]c2=O)S(=O)(=O)c2ccc(NC(C)=O)cc2)cc1,-6.8,-19.8,50.2*,1.9,0.0
O=C(N1CCN(c2ccccc2)CC1)C(F)(F)C(F)F,5.5,-10.0,-17.9,5.1,20.7
O=C1N(CN2CCC3(CC2)OCCO3)c2ccccc2C12OCCCO2,3.7,5.5,-10.0,-3.1,0.1
Cc1cccc2sc(N(CCN(C)C)C(=O)/C=C/c3cccs3)nc12,31.6*,-18.8,-43.0,-4.1,-0.3
